The text below walks through data of PubChem BioAssay (NCATS).

Unmarked numbers belong to inactive results. Records with an inconclusive call do not appear. Activity calls are given as the source filed them. Calls come from the whole dose curve; as a rule, active = well fitted curve in the direction sought with a large enough effect; inconclusive = small, poorly fitted or top-dose-only effect, or another doubt; inactive = no such curve, though single readings can be large; an effect the other way counts as inactive or inconclusive.

The target of experiment [1] is Glutathione peroxidase 1 (Homo sapiens) (UniProt P07203). The experiment in a line: Primary qHTS Assay for Inhibitors of Recombinant Selenoprotein Glutathione Peroxidase 1 (GPX1) (AID 1845191). Note: nearly all actives have a fitted effect of over 65% in size. A digest of the protocol: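 10 nM GPX1 + cpd, 30 min RT; start w/ 1 mM GSH, 0.5 mM cumene hydroperoxide, 0.5 mM NADPH, 100 nM GR, 0.01% BSA; buffer 50 mM Tris-HCl pH 7.5, 2 mM EDTA, 150 mM NaCl; Fl 340/450, 0 & 15 min.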
Background: qHTS replaces the single test concentration by a dilution series.

The target of experiment [2] is Phospholipid hydroperoxide glutathione peroxidase GPX4 (Homo sapiens) (UniProt P36969). The experiment in a line: Primary qHTS Assay for Inhibitors of Recombinant Selenoprotein Glutathione Peroxidase 4 (GPX4) (AID 1845192). Note: nearly all actives have a fitted effect of over 65% in size. A digest of the protocol:
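NADPH consumption, followed by fluorescence at 340/450 nm between 0 and 15 min, reports GPX4 activity via coupled glutathione reductase (100 nM). Enzyme 200 nM was pre-exposed to compound 30 min; 0.5 mM cumene hydroperoxide and 1 mM GSH served as substrates.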

Experiment [3] can be described thus: Primary fluorescence-based thiol-reactive (MSTI) qHTS assay for identification of artifact compounds. (AID 1845221). Note: nearly all actives have a fitted effect of over 65% in size. Note: potency is the fitted concentration of half-maximal effect. A digest of the protocol: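 MSTI probe at 4 uM final in 2% DMSO/PBS pH 7.4; compounds, 1 h at room temperature in dark. Fluorescence Ex/Em 525/598 nm, normalised to Acetyl-MSTI and MSTI, fitted to 4-parameter Hill.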
The subject of experiment [4] is Nanoluciferase (engineered Oplophorus gracilirostris luciferase). As to the kind of experiment: Primary Nanoluciferase (NLuc) qHTS assay for identification of artifact compounds. (AID 1845222). Note: series mostly up to about 54 µM. A digest of the protocol: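 Luminescence from secreted NLuc (filtered, 1:55-diluted S16 cell medium) read 5 min after Nano-Glo substrate; compounds preincubated 15 min, RT. Hill fits of inhibition normalized to DMSO and no-enzyme.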

Experiment [5] can be described thus: Primary redox qHTS assay for identification of artifact compounds. (AID 1845223). A digest of the protocol:
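Amplex Red (25 uM) and HRP (250 mU/mL) in HBSS, with compounds for 15 min, then 250 uM DTT for 30 min, room temperature, dark. Fluorescence 525/598 nm read; normalized to DMSO and 10 uM DA3003; Hill fit.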

Experiment [6] deals with Luciferin 4-monooxygenase (Photinus pyralis) (UniProt P08659). As to the kind of experiment: Primary firefly luciferase (FLuc) qHTS assay for identification of artifact compounds. (AID 1845220). Note: nearly all actives have a fitted effect of over 60% in size. A digest of the protocol:
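Compounds sat 15 min at room temperature with 10 uM luciferin and 10 uM ATP (pH 7.6 Tris acetate). Firefly luciferase (10 nM final) was then added, and luminescence was read 5 min later. Data normalized to no-enzyme and DMSO controls were Hill-fitted.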

Phospholipid hydroperoxide glutathione peroxidase GPX4 (Homo sapiens), sequence (P36969 whole entry, looked up): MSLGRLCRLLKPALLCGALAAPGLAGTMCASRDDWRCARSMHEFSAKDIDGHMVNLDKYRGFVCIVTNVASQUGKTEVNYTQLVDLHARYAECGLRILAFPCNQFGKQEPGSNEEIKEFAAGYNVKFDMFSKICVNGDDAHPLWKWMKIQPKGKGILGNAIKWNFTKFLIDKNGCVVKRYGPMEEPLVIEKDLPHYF
Glutathione peroxidase 1 (Homo sapiens), sequence (P07203 whole entry, looked up): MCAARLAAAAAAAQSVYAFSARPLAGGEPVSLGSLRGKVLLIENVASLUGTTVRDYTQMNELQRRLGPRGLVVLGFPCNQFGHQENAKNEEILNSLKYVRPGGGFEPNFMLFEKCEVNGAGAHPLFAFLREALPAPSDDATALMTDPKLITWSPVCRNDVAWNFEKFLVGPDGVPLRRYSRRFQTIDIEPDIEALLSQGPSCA

Take `COc1c(-c2ccc(O)cc2)cc(OC)c2c1oc1cc(O)c(OC3OC(CO)C(O)C3O)cc12` (centres undefined): the Potency entry in experiment [1], in experiment [2], in experiment [4] and in experiment [5] was “inactive” in each case. The Potency in experiment [3] is 4.62 µM (active).
As for `N=C(N)c1ccc2nc(-c3cc(CC(=O)NC(CC(=O)O)C(=O)O)cc(-c4cc(S(N)(=O)=O)ccc4O)c3O)[nH]c2c1` (centres undefined), the Potency entry in experiment [1], in experiment [2], in experiment [4] and in experiment [5] was “inactive” each time. The Potency in experiment [3] is 2.12 µM (active).
Consider `COC(=O)C1=CO[C@@H](O[C@@H]2O[C@H](CO)[C@@H](O)[C@H](O)[C@H]2O)[C@@H]2C(C)CC(=O)[C@]12O` (some centres undefined), for which the Potency result in experiment [1], in experiment [2], in experiment [6], in experiment [4] and in experiment [5] was “inactive” throughout.
For `COC(=O)c1ccc(OC)cc1O[C@@H]1O[C@H](CO[C@@H]2OC[C@@H](O)[C@H](O)[C@H]2O)[C@@H](O)[C@H](O)[C@H]1O`, the Potency result in experiment [1], in experiment [2], in experiment [6], in experiment [4] and in experiment [5] was “inactive” in each case.
For the compound `CC(C)c1ccc2c(c1)CCC1[C@](C)(C(=O)O)CCC[C@]21C` (some centres undefined), the Potency result in experiment [1], in experiment [2], in experiment [3], in experiment [4] and in experiment [5] was “inactive” throughout.
Consider `C=C1CC23CC1CCC2C12OC(=O)C(C)(C(O)C(O)C1O)C2C3C(=O)O` (centres undefined), for which the Potency entry in experiment [1], in experiment [2], in experiment [6], in experiment [4] and in experiment [5] was “inactive” in each case.
On to `Nc1c(-c2ccccc2)nc(Cl)c2c(O)n[nH]c(=O)c12`, for which the Potency entry in experiment [1], in experiment [2], in experiment [6], in experiment [4] and in experiment [5] was “inactive” throughout.
Consider `Cc1cc(C(=O)N2Cc3cnn(C)c3Nc3ccccc32)ccc1CNC(=O)N1CCN(Cc2cc(O)cc(O)c2)CC1`, for which the Potency entry in experiment [1], in experiment [2], in experiment [3] and in experiment [4] was “inactive” in each case.
On to `O=C(O)CC1CCC(c2ccc(NC(=O)c3nnc(Nc4ccc(F)c(F)c4)o3)cc2)CC1` (centres undefined), for which the Potency entry in experiment [1], in experiment [2], in experiment [3], in experiment [4] and in experiment [5] was “inactive” throughout.
For the compound `CS(=O)(=O)c1ccccc1N1CCN(c2nc3c(c(=O)[nH]2)CSCC3)CC1`, the Potency entry in experiment [1], in experiment [2], in experiment [6], in experiment [4] and in experiment [5] was “inactive” each time.
In the case of `COc1cc(/C=C/C(=O)O[C@@H]2C[C@](O)(C(=O)O)C[C@@H](O)[C@H]2O)ccc1O`, the Potency result in experiment [1], in experiment [2], in experiment [6], in experiment [4] and in experiment [5] was “inactive” in each case.
Regarding `COc1cc(C)c(C(=O)O[C@@H]2[C@H](O)[C@@H](CO)O[C@H]2n2ccc(=O)[nH]c2=O)c(OC)c1`, the Potency entry in experiment [1], in experiment [2], in experiment [3], in experiment [4] and in experiment [5] was “inactive” each time.
For the compound `COC(=O)c1[nH]c(=O)c2ccccc2c1-c1ccc[nH]1`, the Potency entry in experiment [1], in experiment [2], in experiment [6], in experiment [4] and in experiment [5] was “inactive” each time.
On to `CCNC(=O)C1CC(F)(c2ccc(CN3CCCC3)c(F)c2)C1` (centres undefined), for which the Potency result in experiment [1], in experiment [2], in experiment [6], in experiment [4] and in experiment [5] was “inactive” throughout.
With `CC(=O)O[C@@H]1C=C2[C@H](CC[C@@]3(C)[C@@]2(O)CC[C@H]2Cc4c([nH]c5ccccc45)[C@@]23C)O[C@@H]1C(C)(C)O`, the Potency result in experiment [1], in experiment [2] and in experiment [4] was “inactive” each time. The Potency in experiment [3] was 4.12 µM (active).
Take `C/C=C(/C)C(=O)O[C@H]1C[C@]2(C)O[C@@H]2[C@@H](OC(C)=O)[C@@]2(C)CC[C@@](O)(C(C)C)[C@H]12`: the Potency entry in experiment [1], in experiment [2], in experiment [3], in experiment [4] and in experiment [5] was “inactive” throughout.
Turning to `COc1cc([C@H]2OC[C@](O)(Cc3ccc(O[C@@H]4O[C@H](CO)[C@@H](O)[C@H](O)[C@H]4O)c(OC)c3)[C@@H]2CO)ccc1O`, the Potency result in experiment [1], in experiment [2], in experiment [6], in experiment [4] and in experiment [5] was “inactive” throughout.
With `Cc1oc2nc3c(c(NC(=O)CN4CCCC4=O)c2c1C)CCCC3`, the Potency result in experiment [1], in experiment [2], in experiment [3], in experiment [4] and in experiment [5] was “inactive” in each case.
Take `COC(=O)c1c(CC=C(C)C)c(OC2OC(CO)C(O)C(O)C2O)c2ccccc2c1OC1OC(CO)C(O)C(O)C1O` (centres undefined): the Potency result in experiment [1], in experiment [2], in experiment [3], in experiment [4] and in experiment [5] was “inactive” in each case.
On to `O=C(O)Cc1cn([C@@H]2O[C@H](CO)[C@@H](O)[C@H](O)[C@H]2O[C@@H]2O[C@H](CO)[C@@H](O)[C@H](O)[C@H]2O)c2ccccc12`, for which the Potency entry in experiment [1], in experiment [2], in experiment [4] and in experiment [5] was “inactive” each time.
As to `C=C(CCO)C(=O)OCC1OCC(OC(=O)C(=C)CCO[C@@H]2O[C@H](CO)[C@@H](O)[C@H](O)[C@H]2O)C(O)C1O` (some centres undefined), the Potency result in experiment [1], in experiment [2], in experiment [3], in experiment [4] and in experiment [5] was “inactive” each time.
`COc1cccc(C(=O)NCCNc2nc3cc(C)cc(C)c3cc2C#N)c1`: the Potency entry in experiment [1], in experiment [2], in experiment [3], in experiment [4] and in experiment [5] was “inactive” each time.
Consider `OC[C@H]1O[C@@H](OCCc2ccccc2)[C@H](O)[C@@H](O)[C@@H]1O`, for which the Potency entry in experiment [1], in experiment [2], in experiment [4] and in experiment [5] was “inactive” each time. Further, the Potency in experiment [3] was 11.9 µM (active).
Turning to `CC(C)=CCC[C@@](C)(O)[C@H]1CC[C@]2(C)[C@@H]1[C@H](O)CC1[C@@]3(C)CC[C@H](O[C@@H]4O[C@H](CO)[C@@H](O)[C@H](O)[C@H]4O[C@@H]4O[C@H](CO)[C@@H](O)[C@H](O)[C@H]4O)C(C)(C)[C@@H]3CC[C@]12C` (some centres undefined), the Potency entry in experiment [1], in experiment [2], in experiment [4] and in experiment [5] was “inactive” each time.
For the compound `COc1cc(/C=C/C(=O)O[C@H]2[C@@H]3C=CO[C@@H](O[C@@H]4O[C@H](CO)[C@@H](O)[C@H](O)[C@H]4O)[C@@H]3[C@@]3(CO)O[C@@H]23)ccc1O`, the Potency result in experiment [1], in experiment [2], in experiment [4] and in experiment [5] was “inactive” each time.
As to `C=C(C)[C@H]1CC[C@]2(C(=O)O)CC[C@]3(C)C(CCC4[C@@]5(C)CCC(=O)C(C)(C)C5CC[C@]43C)C12` (some centres undefined), the Potency entry in experiment [1], in experiment [2], in experiment [4] and in experiment [5] was “inactive” throughout.
